KB-3-1 cytotox – kills parental KB-3-1 adenocarcinoma cells | KB-3-1 viability, CellTiter-Glo ATP luminescence, 72 h | Potency, µM (series often up to 46.1 µM), usual class: cytotoxic | actives 1.4% (n = 400,000); note: % is set by controls: 0 for no effect and ±100 for the full control effect; nearly all actives have a fitted effect of over 60% in size
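Here the drug-naive KB-3-1 line serves as comparator for MDR sub-line selectivity; cells received compound titrations, 72 h at 37 °C, then CellTiter-Glo readout.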
MCF10A rerep – induces DNA re-replication in MCF 10a normal breast cells. MCF 10A DNA re-replication, Hoechst nuclear intensity, 48 h. AID 624296. actives 2.9% (n = 350,000). Potency, µM (top dose mostly 46.1 µM), without a hit: top-dose activity, positive = re-replication, hits mostly activators; note: % of control where 0% means no effect; nearly all actives have a fitted effect of over 50% in size
ELG1 repair inh – inhibitors of ELG1-dependent DNA repair in HEK293T cells | HEK293T ELG1-luciferase reporter, luminescence, 16 h; DNA damage induced by 5-fluorouridine | Potency, µM (titrated, usually from 46.1 µM), for inactives: at the top dose activity change, negative = inhibition, hits mostly inhibitors | actives 2.3% (n = 330,000); note: % is set by controls: 0 for no effect and ±100 for the full control effect; nearly all actives have a fitted effect of over 55% in size
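Overnight (16 hr) co-exposure of 2,000 cells/well to 5-fluorouridine and compound at 37 °C preceded detection. Luciferase was quantified via ONE-Glo luminescence; loss of signal denotes inhibition.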
KB-V1 MDR tox – kills drug-selected multidrug resistant KB-V1 cells | KB-V1 MDR cells viability, CellTiter-Glo, 72 h | Potency, µM (highest dose often 46.1 µM), usual class: cytotoxic | actives 3.4% (n = 400,000) | AID 1347076; note: % is set by controls: 0 for no effect and ±100 for the full control effect; nearly all actives have a fitted effect of over 60% in size
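Cytotoxicity toward P-gp-expressing KB-V1 cells was determined as loss of CellTiter-Glo luminescence after 72 h at 37 degrees C. Compounds were tested in quantitative HTS format across a concentration range, with curves fitted to normalized data.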
SW480 rerep – inducers of DNA re-replication in SW480 colon cancer cells. SW480 DNA re-replication, Hoechst DNA content imaging, 48 h. actives 1.8% (n = 340,000). Potency, µM (top dose mostly 46.1 µM), without a hit: top-dose re-replication activation, usual class: activators. AID 624297; note: % of control where 0% means no effect; nearly all actives have a fitted effect of over 55% in size
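Image-based read-out: total Hoechst fluorescence of nuclei (405 nm excitation, 500-530 nm emission), with hits raising the fraction of high-intensity nuclei. SW480 colon cells incubated 48 hr with compounds at 37 C.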
Active calls of the source: *; i = inactive; ? = inconclusive; nt = no result given; ! = a repeat was not active. This is a sample that favours compounds with a hit; in the whole collection about 8.1% have one here. Calls come from the whole dose curve; as a rule, active = well fitted curve in the direction sought with a large enough effect; inconclusive = small, poorly fitted or top-dose-only effect, or another doubt; inactive = no such curve, though single readings can be large; an effect the other way counts as inactive or inconclusive. Potency is the fitted concentration of half-maximal effect.

SMILES	KB-3-1 cytotox	MCF10A rerep	ELG1 repair inh	KB-V1 MDR tox	SW480 rerep
COc1ccccc1NC(=O)CSCc1nc2ccccc2[nH]1	i	0%	3%	21µM*	-55%
C[C@@H]1[C@H]2[C@@H](O[C@@H]3O[C@H](CO)[C@@H](O)[C@H](O)[C@H]3O)OC=C(C(=O)O)[C@H]2C[C@@H]1O	?	-3%	0%	?	-1%
COc1ccc(OC)c(S(=O)(=O)NC2CC(=O)N(c3cccc(F)c3)C2)c1 (configuration not stated)	i	-13%	?	i	6.5µM*
C(=C\c1ccco1)/c1ccc2ccccc2n1	i	18µM*	?	i	-24%
O=C1/C(=C\c2ccsc2)N2CCC1CC2	i	-1%	16%	i	-4%
CN1CCN(C(=O)c2cc([N+](=O)[O-])cc([N+](=O)[O-])c2)CC1	i	1%	-4%	?	-7%
Cc1ccccc1CSCCNC(=O)CN(c1ccccc1)S(=O)(=O)N(C)C	?	nt	nt	16µM*	nt
O=C(c1ccc(Cl)c(S(=O)(=O)N2CCCCCC2)c1)N1CCN(c2ccccc2O)CC1	i	18%	16µM*	?	-6%
CC(C)COc1ccc(C(=O)CCN2CCCCC2)cc1	15µM*	12µM*	0%	i	?
Cc1cccc(OCC(=O)Nc2cc(-c3nc4cc(Cl)ccc4o3)ccc2C)c1	i	nt	nt	i	nt
CCOC(=O)c1c(NC(=O)CSc2nnc(-c3c[nH]c4ccccc34)n2C)sc2c1CCCC2	?	22%	?	i	3%
CC1(C)Cc2c(c(N3CCOCC3)nc3sc4c(NCCN)ncnc4c23)CO1	i	?	nt	?	?
CCCS(=O)(=O)NC(=O)C1(C)CCN(C(=O)c2cc(-c3cccs3)oc2C)C1 (configuration not stated)	i	nt	nt	i	nt
CC(C)[C@H](NC(=O)OC(C)(C)C)c1cc(C(=O)NCCc2c[nH]c3ccccc23)c(N)s1	i	nt	nt	i	nt
C[C@H](CO)N1C[C@H](C)[C@@H](CN(C)S(C)(=O)=O)Oc2c(NC(=O)Nc3ccc4c(c3)OCO4)cccc2C1=O	i	2%	20%	i	-1%
Cc1ccc(-c2ccc(=O)n(Cc3cccc(Br)c3)n2)cc1	?	?	0%	16µM*	?
O=C(COc1cccc2c1CCN(Cc1ccc(Cl)cc1)C2=O)N1CCOCC1	i	5%	12µM*	?	-5%
CCCCNC(=O)C1(C)CCCCN1C(=O)c1c(Cl)cccc1Cl (configuration not stated)	i	nt	nt	i	nt
C=CCN1C(=O)C(CC(=O)O)SC1=Nc1ccc(C)cc1 (configuration not stated)	i	2.6µM*	1%	i	-19%
COC(=O)/C=C/c1ccsc1NC(C)=O	i	1%	2%	i	9.2µM*
O=C(/C=C/c1ccccc1[N+](=O)[O-])N1CCCCC1	i	-11%	27%	i	6%
Cc1ccc(C)n1-n1cnc2sc3c(c2c1=O)CCC3	i	-1%	1%	i	?
COc1ccc(C(=O)C(=O)N2CCC(Cc3ccccc3)CC2)cc1OC	i	nt	nt	?	nt
C=CCn1c(=O)n(C2OC(CO)C(O)C2O)c2nc(N)[nH]c(=O)c21 (configuration not stated)	nt	3%	nt	nt	1%
Cc1oc(-c2cccc(Cl)c2)nc1CN1CCC(C(=O)N2CCN(c3ccccn3)CC2)CC1	i	1%	nt	i	4%
SMILES	KB-3-1 cytotox	MCF10A rerep	ELG1 repair inh	KB-V1 MDR tox	SW480 rerep
Cc1ccc(C)c(S(=O)(=O)N2CCN(C(=O)[C@H](C)N3C(=O)C4CC=CCC4C3=O)CC2)c1 (some centres not stated)	i	-1%	2%	i	14%
O=S(=O)(NCC(Nc1ccc(Cl)cc1)c1ccccc1)c1ccccc1 (configuration not stated)	?	4.6µM*	-9%	18µM*!	?
CC12CCC(C(=O)Nc3cccc(Cl)c3)(C(Br)C1=O)C2(C)C (configuration not stated)	?	?	-10%	15µM*	?
O=C(CCCn1c(SCC(=O)NCC2CCCO2)nc2ccccc2c1=O)NCc1ccccc1 (configuration not stated)	i	0%	-9%	i	-3%
COc1cccc(C(=O)/C=C/c2ccc(OCC#N)c(OC)c2)c1	?	9.2µM*	?	?	23µM*
O=[N+]([O-])c1ccc(NNC(=S)Nc2ccc(F)cc2)cc1	?	-1%	?	21µM*	-2%
O=C(c1ccccc1)c1cnc(Nc2ccccc2Cl)s1	i	?	?	13µM*	22%
O=C(NCc1ccccn1)C1CCN(S(=O)(=O)N2CCC3(CC2)OCCO3)CC1	i	?	-13%	i	12µM*!
CC(C)C(=O)N1CCC(c2nc(-c3ccc(S(=O)(=O)N4CCCC4)cc3)no2)CC1	i	1%	-17%	12µM*	-5%
Cc1ccc(N2C(=O)[C@@H]3CSC(c4ccc(Cl)cc4)N3C2=O)cc1 (some centres not stated)	i	nt	nt	i	nt
COc1cccc(-c2noc(C3CCCN(S(=O)(=O)c4cccc(Cl)c4C)C3)n2)c1 (configuration not stated)	i	25%	-15%	15µM*	3%
CCOC(=O)Nc1ccc(S(=O)(=O)N2CCC(C)CC2)cc1	i	?	?	21µM*	-5%
O=C(NCc1cccnc1)c1cc(Sc2ccc(F)cc2F)nc2ccccc12	i	?	21µM*	i	0%
CCOC(=O)C[C@@H]1OC[C@H](CO)N1S(=O)(=O)c1ccc(C)cc1	i	nt	nt	i	nt
O=C(CSc1nc2ccc(Cl)cc2[nH]1)c1cccs1	i	16%	?	i	-15%
COc1ccc(Nc2nc(N3CCCC3)nc3ccccc23)c(OC)c1	i	18µM*	?	?	?
COc1cccc(CNC(=O)COC(=O)c2nc(Cl)c(Cl)c(Cl)c2Cl)c1	?	7.3µM*	-29%	i	12µM*
Cc1ncc(CC(=O)n2cc(C(=O)c3cc(F)ccc3O)cn2)s1	i	?	-7%	i	?
COc1ccc2oc3cc(C)[n+]([O-])c(-c4ccc(Cl)cc4)c3c2c1	?	17%	?	?	-1%
